SARS PLpro yeast – qHTS of Yeast-based Assay for SARS-CoV PLP; S. cerevisiae expressing SARS-CoV PLpro, growth rescue; Potency, µM (doses to about 32.9 µM), without a hit: at the highest dose activity, positive = growth rescue, usual class: activators; 330,000 tested, 0.19% active; AID 485353, 2010; note: potency is the fitted concentration of half-maximal effect; 0% is about no effect; nearly all actives have a fitted effect of over 55% in size
Shiga toxin inh – A qHTS for Small Molecule Inhibitors of Shiga Toxin; Vero cells, Shiga toxin protein synthesis inhibition reporter; 290,000 tested, 9.2% active; inhibition, % at 38.7 µM; in the data active = inhibition mostly above about 28%, no sharp cut-off; inactive = mostly below about 43%; note: 0% is about no effect
NS1 inh – qHTS Assay for Inhibitors of Influenza NS1 Protein Function; Potency, µM (highest dose often 46.1 µM), without a hit: top-dose activity, positive = more growth; 270,000 tested, 0.4% active; AID 2326, 2010; note: potency is the fitted concentration of half-maximal effect; actives are rising curves; nearly all actives have a fitted effect of over 50% in size
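A cell-based growth assay was used: compounds that relieve NS1-induced slow growth of budding yeast raise OD600. Assay medium was yeast nitrogen base with ammonium sulphate and -URA supplement, pH 6.0, with 2% galactose.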
Cycloheximide cs – Cycloheximide Counterscreen for Small Molecule Inhibitors of Shiga Toxin; cell reporter, cycloheximide protein synthesis inhibition counterscreen; max response, %; 300,000 tested, 12% active; AID 2314, 2010; in the data active = max response mostly above about 13%, no sharp cut-off; inactive = mostly below about 14%; note: read at 38.3 µM for the half of the compounds with a filed dose; 0% is about no effect
Starred values were filed as active, the others as inactive; ? = inconclusive; · = no result given. In the library only some 12% were active in any assay of this set; here they are far more common. Unless noted, calls come from the whole dose curve.

SMILES	SARS PLpro yeast	Shiga toxin inh	NS1 inh	Cycloheximide cs
O=C(N/N=C/c1cccc(NC(=O)c2ccc(Cl)cc2)c1)c1ccc(O)cc1	0%	85*	-7%	60*
CN(C)c1ccc(NC(=O)c2ccc(COc3cccc(Cl)c3)o2)cc1	-11%	77*	-39%	55*
CCCOc1ccc(CSc2nc3ccccc3[nH]2)cc1	-12%	84*	-34%	49*
COc1ccc(-c2csc(NCc3ccco3)n2)cc1	-5%	72*	20%	42*
Cc1oc2c(CN3CCCCC3C)c(O)ccc2c(=O)c1-c1ccc(Br)cc1 (centres undefined)	0%	13	-1%	-2
COCCN(C(=O)c1ccco1)C(C(=O)NC1CCCC1)c1cccs1 (centres undefined)	11%	35	2%	-5
Cc1ccc(Nc2nc(-c3ccc(F)cc3)cs2)nc1	0%	77*	18%	53*
C/C(CC(=O)Nc1ccc(Cl)c(Cl)c1)=N\NC(N)=S	12%	19	17%	-3
COc1ccc(CC(=O)N2CCc3ccccc32)cc1	11%	80*	-1%	31*
CCCCC(=O)Nc1cccc(-c2nnc(-c3ccccc3)o2)c1	18%	43*	-115%	35*
COc1ccc(OC)c(-c2nnc(SCC(=O)N3CCOCC3)o2)c1	-7%	-10	-1%	2
Nc1cc(=O)[nH]c(SCc2csc(-c3ccccc3)n2)n1	-15%	42	12%	8
CCN(CCn1cccn1)C(=O)c1cc(COc2cc(C)ccc2C)on1	-7%	168*	-20%	62*
Cc1occc1C(=O)NNC(=S)NCc1ccc(Cl)cc1	0%	28	·	28*
CCN1CCN(C(CNS(=O)(=O)c2cccs2)c2cccnc2)CC1 (centres undefined)	-4%	-12	0%	-3
Cc1cc(C)c(-c2csc(NC(=O)/C=C/c3cccs3)n2)c(C)c1	-11%	-10	10%	-5
COc1cccc(C(=O)Nc2nnc(-c3cccs3)o2)c1	-16%	93	-199%	33*
Cc1csc(NC(=O)c2ccc3ccccc3n2)n1	1%	98*	2%	42*
Nc1c(-c2ccccc2)cnn1-c1ccccc1	-4%	87*	-7%	44*
COCCN1CCN(C(=O)c2ccc3oc(CCc4ccccc4)nc3c2)CC1	2%	35	-4%	23*
COc1cc(CNn2c(C)n[nH]c2=S)cc(Br)c1OCC(=O)NC(C)(C)C	18%	·	7%	1
Cc1ccnc(N=Cc2nc(-c3ccccc3Br)oc2O)c1	-1%	118*	·	27*
CC(C)c1ccc(-c2nc3ccccc3s2)cc1	-1%	-12	-1%	-1
Cc1oc(-c2ccccc2)cc1C(=O)Nc1cccc2ccccc12	-2%	13	-83%	16*
Cc1nc(CNC(=O)c2cc(COc3ccc(F)cc3Cl)on2)cs1	-2%	10	-9%	8
SMILES	SARS PLpro yeast	Shiga toxin inh	NS1 inh	Cycloheximide cs
CCC1Oc2nc(SC)nnc2-c2ccccc2N1C(=O)c1ccccc1 (centres undefined)	-8%	41	0%	16*
COc1cc(NC(=O)Cc2nn(C)c(=O)c3ccccc23)cc(OC)c1OC	10%	24	-8%	20*
COc1ccc(NC2=NCC(Cc3ccc(Br)cc3)S2)cc1 (centres undefined)	-26%	12	-16%	3
Cc1nn(C)c(=O)c(N)c1-c1cc(-c2ccc(Cl)c(Cl)c2)n[nH]1	0%	6	3%	1
Cn1cccc1/C=N/NC(=O)c1cccs1	-7%	74*	-14%	42*
Cc1cc(C)nc(SCc2cn3ccccc3n2)n1	1%	27	5%	22*
O=C(CSCc1ccc(Cl)cc1)Nc1ccccc1O	0%	21	-8%	13
NS(=O)(=O)c1ccc(CCNC(=O)CCCOc2ccccc2)cc1	-1%	-1	·	17
Cc1ccccc1OCc1nc2ccccc2c(=O)n1N	-11%	41	-8%	31*
COc1ccc(-c2cc(C(=O)O)nc3ccc4ccccc4c23)cc1OC	-3%	41*	·	18*
O=C(Cn1cnc2ccccc2c1=O)NNC(=O)c1cccc([N+](=O)[O-])c1	10%	·	·	·
CCn1nnc(NC(=O)c2ccc(-c3ccccc3[N+](=O)[O-])o2)n1	0%	38	-9%	17*
O=C(CCSc1nnc(-c2ccco2)o1)Nc1ccccc1	2%	5	-69%	-1
Cc1cc(=O)n2nc(N3CCC(C(=O)NCC(C)c4ccccc4)CC3)sc2n1 (centres undefined)	22%	-10	15%	-1
O=C(CSc1nc2ccccc2s1)c1cc2ccccc2o1	·	45	0%	24*
CCN1CCN(CC(=O)Nc2nc3ccccc3s2)CC1	0%	6	13%	12
Cc1ccc(NC(=O)N2CCCCCC2)cc1C	4%	69*	7%	44*
C=CCNc1oc(Cc2cccc3ccccc23)nc1C#N	-18%	-3	-105%	1
O=C(c1cc(C2CC2)on1)N1CCN(c2ccccc2)CC1	1%	47*	7%	24*
CCN(CC)CCOC(=O)c1ccc(N/C=C(/C#N)c2nc(-c3ccc(OC)cc3)cs2)cc1	2%	7	10%	-2
CN(Cc1nc(-c2ccccc2)no1)C1CCOCC1	1%	59	6%	46*
CNc1nnc(-c2cc3ccccc3oc2=O)s1	-8%	83*	-19%	38*
Cc1nc(-c2cccc(NC(=O)c3ccco3)c2)cs1	?	45	-39%	27*
CCOc1ccc(-c2cc(C(=O)NCC3CCCO3)c3ccccc3n2)cc1 (centres undefined)	-13%	65*	5%	24*
CN(C)CCCNc1oc(/C=C/c2ccccc2)nc1C#N	1%	65*	-2%	42*
SMILES	SARS PLpro yeast	Shiga toxin inh	NS1 inh	Cycloheximide cs
CCOc1ccc(OCc2ccc(C(=O)Nc3cccnc3)o2)cc1	1%	158*	-44%	31*
N=C1/C(=C/c2ccc(-c3cccc(C(=O)O)c3)o2)C(=O)N=C2SC(CC(=O)N3CCOCC3)=NN12	34%	11	10%	25*
CN1CCN(c2ccc(C(F)(F)F)cc2NC(=O)Nc2ccccc2)CC1	8%	-8	-3%	5
COc1ccccc1N1CCN(S(=O)(=O)c2ccc3c(c2)n(C)c(=O)n3C)CC1	1%	10	2%	-6
Cc1ccc(-c2c(NC(=O)c3ccco3)oc3ccccc3c2=O)cc1	-3%	36	-11%	8
Cc1cccc(C(=O)NC2CCCCCCC2)c1	-1%	78*	-8%	45*
O=C(Nc1ccc(Br)cc1)C1Cc2ccccc2O/C1=N\O (centres undefined)	-1%	111*	2%	55*
CCCCCCOC(=O)c1ccccc1NC(=O)/C=C/C(=O)O	-16%	117*	-37%	51*
O=C(CSc1nnc(-c2cccc(F)c2)o1)N1CCOCC1	6%	-7	?	6
CC1(C)CN=C(N(C(=O)Nc2ccccc2)c2ccccc2F)S1	0%	62*	2%	17*
CC(=O)Nc1ccc(S(=O)(=O)Nc2ccccc2N2CCOCC2)cc1	1%	·	·	·
Cc1cccc(C)c1OCc1cc(C(=O)N2CCN3CCCC3C2)no1 (centres undefined)	0%	44*	7%	19*
Cc1cc(C)cc(N(CC(=O)NCc2ccco2)C(=O)CCC(=O)Nc2ccccn2)c1	1%	8	-17%	12
S=c1[nH]nc(-c2cc(-c3ccccc3)n[nH]2)n1/N=C/c1ccccc1	-1%	-4	11%	1

Screening results from PubChem.
